# PubChem BioAssay (NCI)
# About 83,000 compounds went through this panel and 20% of them were active in at least one assay; those are over-represented in the sample as a whole.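 Testing used 96-well plates and a 48-hour single-concentration exposure. Example: -40 means 40% of the starting cells died.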 Values without a mark were called inactive. Calls of active or inactive are those of the source. Rule for the calls: active = growth percent below 10; inactive = the rest.
# How the values were obtained:
# Assay in all cases: NCI-60 one-dose screen, 48 h (100 = growth as untreated, 0 = no growth, -100 = all killed)
# Conditions in all cases: 10 µM unless noted
# NCI-H23 lung = tested on: NCI-H23 lung
# NCI-H226 lung = tested on: NCI-H226 lung
# NCI-H322M lung = tested on: NCI-H322M lung
# HOP-62 NSCLC = tested on: HOP-62 NSCLC
# NCI-H460 lung = tested on: NCI-H460 lung
# HOP-92 NSCLC = tested on: HOP-92 NSCLC
# A549/ATCC NSCLC = tested on: A549/ATCC NSCLC
# 786-0 renal = tested on: 786-0 renal
# COLO 205 colon = tested on: COLO 205 colon
# DU-145 prostate = tested on: DU-145 prostate
# K-562 leukemia = tested on: K-562 leukemia
# MALME-3M melanoma = tested on: MALME-3M melanoma
# MDA-MB-231 breast = tested on: MDA-MB-231 breast
# RXF 393 renal = tested on: RXF 393 renal
# SF-268 CNS = tested on: SF-268 CNS
# SF-295 CNS = tested on: SF-295 CNS
# SF-539 CNS = tested on: SF-539 CNS
# UACC-257 melanoma = tested on: UACC-257 melanoma
# M14 melanoma = tested on: M14 melanoma
SMILES,growth (NCI-H23 lung),growth (NCI-H226 lung),growth (NCI-H322M lung),growth (HOP-62 NSCLC),growth (NCI-H460 lung),growth (HOP-92 NSCLC),growth (A549/ATCC NSCLC),growth (786-0 renal),growth (COLO 205 colon),growth (DU-145 prostate),growth (K-562 leukemia),growth (MALME-3M melanoma),growth (MDA-MB-231 breast),growth (RXF 393 renal),growth (SF-268 CNS),growth (SF-295 CNS),growth (SF-539 CNS),growth (UACC-257 melanoma),growth (M14 melanoma)
CCOC(=O)CCN(c1c(Cl)ssc1=O)C(C)C,105%,112%,102%,106%,106%,97%,93.9%,98.9%,115%,100%,106%,111%,104%,87.8%,113%,119%,97.7%,95.5%,84.7%
Cc1ccccc1NC(=O)NC(CC(N)=O)c1ccc2c(c1)nc(-c1cccc(Oc3ccc(C(C)(C)C)cc3)c1)n2CCCN1CCCCC1C (configuration not stated),64.7%,109%,65%,25.8%,-30.7% (active),13.5%,54.9%,26.7%,-65.6% (active),68.2%,-44.6% (active),-52.6% (active),28.1%,25.1%,46.7%,83.5%,13.1%,-71.3% (active),-81.8% (active)
COc1cc(/C=C/C(=O)CC(=O)/C=C/c2ccc(OC(=O)C3C4CC5CC(C4)CC3C5)c(OC)c2)ccc1OC(=O)C1C2CC3CC(C2)CC1C3 (configuration not stated),104%,123%,92.9%,99.1%,120%,65.5%,102%,104%,110%,120%,95.1%,78.4%,116%,110%,104%,98.9%,108%,102%,105%
CCOC(=O)/C=C1/SC(=Nc2ccc(C#N)cc2)N(Cc2ccco2)C1=O,70.6%,70.3%,95.5%,60.3%,38.9%,37.2%,67.2%,34.6%,50.2%,39.2%,8.76% (active),47.6%,57%,-23.9% (active),73.2%,88.8%,38.1%,54.9%,25.8%
COc1cc(/C=C/c2cc(/C=C/c3ccc(O)c(OC)c3)n(C(=O)c3ccc(Cl)cc3)n2)ccc1O,21.8%,48.4%,28.5%,20.3%,4.86% (active),-2.95% (active),12.4%,19.5%,98.7%,19.9%,2.24% (active),44.6%,31.8%,15.3%,27%,48%,10.1%,63.2%,-1.11% (active)
CNCCCn1c2c(c3ccc(F)cc3c1=O)C(=O)c1cc(OC)cnc1-2,-41.5% (active),-61.2% (active),-1.98% (active),-30% (active),-37.6% (active),-12.4% (active),-71.2% (active),-38.3% (active),-33.1% (active),0.683% (active),1.41% (active),-56.6% (active),11.7%,-78.8% (active),4.62% (active),-15.3% (active),-24.7% (active),-16.5% (active),-10.8% (active)
CCN(CC)CCCCCCCNc1c2ccc(Cl)cc2nc2ccc(OC)cc12,-24.3% (active),-18.2% (active),-35% (active),-49.2% (active),-67.6% (active),-62.1% (active),-37.9% (active),-57.5% (active),-92.5% (active),-28.6% (active),-21.5% (active),-20.6% (active),-30% (active),-70.8% (active),-59.1% (active),-51.6% (active),-71.2% (active),-84.3% (active),-48.8% (active)
COc1cnc2c(c1)C(=O)c1c-2n(CCCN2CCC(O)CC2)c(=O)c2cc(F)ccc12,-19.9% (active),-83.7% (active),-3.95% (active),-20.8% (active),-44.5% (active),-7.92% (active),-77.5% (active),-45.9% (active),-10.9% (active),-8.46% (active),-0.117% (active),-61.9% (active),19.9%,-43.1% (active),9.51% (active),-20.7% (active),-17.1% (active),-16.3% (active),-22.4% (active)
